Compounds without any hit were thinned out: in the full panel of roughly 83,000, 20% have a hit.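 96-well plates, one dose, 48 hours. Percent growth reported; active if below 10.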 Calls of active or inactive are those of the source.
Test system: HL-60(TB) leukemia
Assay: NCI-60 one-dose screen, 48 h (100 = growth as untreated, 0 = no growth, -100 = all killed)
Details: 10 µM unless noted

Row | Compound | growth
1 | O=C1/C(=C/c2ccc(Oc3ccccc3)cc2)N=C(c2ccccc2)N1CCc1cccs1 | 86% (inactive)
2 | CC1=NN(c2ccccc2)C(=O)/C1=C\N1CC(=O)NC1=S | 103% (inactive)
3 | COc1ccc(C(=O)n2nc(/C=C/c3ccc(O)c(OC)c3)cc2/C=C/c2ccc(O)c(OC)c2)cc1 | -15.6% (active)
4 | CCCCCCCCCCCCCC[n+]1ccc(C(N)=O)cc1 | -50.6% (active)
5 | O=c1c2c(=NCCN3CCCC3)cc3c(=O)n(CCCN4CCOCC4)c(=O)c4c(-c5ccc(CN6CCCC6)cc5)cc(c(O)n1CCCN1CCOCC1)c2c4-3 | -36.5% (active)
6 | O=C1NC(=S)N[C@H]1CC(=O)n1cnc2ccccc21 | 109% (inactive)
7 | CCc1c(Nc2ccccc2C)nc(N)[nH]c1=O | 88.9% (inactive)
8 | O=[N+]([O-])c1cnc(Sc2ccncn2)s1 | -20.2% (active)
9 | O=C(c1ccccc1)N1N=C(c2ccc(-n3ccc(C(F)(F)F)n3)cc2)CC1c1ccc[nH]1 (stereo not given) | 93.3% (inactive)
10 | COc1ccc(C2=C/C(=C\c3ccccc3O)C(=O)N2Cc2ccccc2)cc1 | 40.9% (inactive)
11 | CN(C)CC1C(=O)O[C@H]2[C@H]1CC/C(COC(=O)NCc1ccc(Cn3c(=O)sn(CCCI)c3=O)cc1)=C\CC[C@@]1(C)O[C@@H]21 (stereo not given in full) | -36.5% (active)
12 | COc1cc(NC(=O)c2cncnc2Nc2ccc3c(ccn3Cc3cccc(F)c3)c2)cc(OC)c1 | 21% (inactive)
13 | CC1CCc2c(C(=O)Nc3ncc(Cc4cccc([N+](=O)[O-])c4)s3)csc2C1 (stereo not given) | -26.3% (active)
14 | CCNC(=O)N1CCc2c(Cl)c3c(c(OC)c2[C@@H]1[C@H]1OCc2c1ccc(OC)c2OC)OCCO3 | -2.42% (active)
15 | C=CCn1c(SCC(=O)Nc2ccc(/C(C)=N\O)cc2)nnc1-c1cc(-c2ccc(OC)cc2)nc2ccccc12 | -39.2% (active)
16 | CCOC(=O)c1c(C)oc2ncnc(Nc3ccc(NC(=O)Nc4cccc(Cl)c4)cc3)c12 | 88.4% (inactive)
17 | O=CN1N=C(c2ccc(Nc3ccnc4cc(Cl)ccc34)cc2)CC1c1ccccc1 (stereo not given) | -25.8% (active)
18 | Nc1ccc2c(c1)Cc1cc(Cl)c(Cl)cc1-2 | 53.4% (inactive)
19 | COc1ccc(N2CCN(c3nc(-c4cc(OC)c(OC)c(OC)c4)nc4ccccc34)CC2)cc1 | 44.4% (inactive)
20 | NC1(N2SC(S)=C3CCCC=C32)CCCCC1 | 89.6% (inactive)

Row | Compound | growth
21 | O=C1Nc2ccc(Cl)cc2[C@@](C#CC2CC2)(C(F)(F)F)O1 | 96.5% (inactive)
22 | Cc1ccccc1-n1c(C)nc2cc(NC(=O)c3ccc(Cl)cc3)ccc2c1=O | 64.5% (inactive)
23 | COc1cc(/C=N/NC(=O)Cn2c(C(C)C)nc3ccccc32)ccc1O | 85.2% (inactive)
24 | CCCCCC/C=C\CCCCCCCCOc1ccc(CCOP(=O)(O)OCC[N+](C)(C)C)cc1 | -15.1% (active)
25 | CC(C)c1ccc(C(=O)Nc2sc3cc(O)ccc3c2C#N)cc1 | -6.25% (active)
26 | O=C(Nc1cccc2c1CCCC2)c1cc2ccccc2cc1O | 14.9% (inactive)
27 | COc1ccc(/C=C/C(=O)c2cc3c(N)c(C(=O)Nc4ccccc4C)sc3nc2C)cc1 | 10.7% (inactive)
28 | CCN(CC)C(=O)C1(C)CCCC2(C)c3cc(OC(C)=O)ccc3CCC12 (stereo not given) | 71.2% (inactive)
29 | COc1ccc(-c2cc(-c3ccc(Cl)cc3)c(C#N)c(=O)n2CCCCCC(=O)Nc2ccccc2N)cc1 | -14.5% (active)
30 | CNC(=O)c1cccc(Cn2nc(C)c(NC(=O)c3ccc(COc4ccc(C(F)(F)F)cc4C)cc3)c2C)c1 | 47.1% (inactive)
31 | N#C/C(=C\c1ccc(Cl)cc1)n1nnc2cc(F)c(F)cc21 | -19.4% (active)
32 | Cc1cc2c(-c3nc4ccccn4c3NC34CC5CC(CC(C5)C3)C4)c(O)c(O)cc2c(O)c1-c1c(C)cc2c(-c3nc4ccccn4c3NC34CC5CC(CC(C5)C3)C4)c(O)c(O)cc2c1O | 5.04% (active)
33 | CC(=O)c1cc2c(cc1F)C(C)(C)CCC2(C)C | 86.3% (inactive)
34 | CC1=CN2C(=O)C3C4=C(CCCC4)SC3N=C2CN1c1c(C)cccc1C (stereo not given) | -9.4% (active)
35 | O=C(NCCN1CCCCC1)n1cc(-c2ccncc2)c(-c2ccc(Cl)c(O)c2)n1 | 71.1% (inactive)
36 | OCCNc1ccccc1 | 100% (inactive)
37 | CS(=O)(=O)Nc1ccc(Nc2c3ccccc3nc3cc(N)ccc23)cc1 | 5.48% (active)
38 | O=Cc1c(OCc2cnnn2CC(=O)Nc2ccc(Cl)cc2)ccc2ccccc12 | 98.5% (inactive)
39 | CCN(CC)CCCCCCNc1cc(OC)c(Cl)c2cccnc12 | 119% (inactive)
40 | COc1cc(-c2ccc[nH]2)[nH]c1/C=C1\N=C(C)C(C(=O)NC(C)C)=C1C | 26.1% (inactive)

Source: PubChem BioAssay (NCI)
